Screening results (PubChem BioAssay)
Hits are enriched below; roughly 2.9% of the tested compounds scored in any of these assays.
LMP1 NFkB inh = Epstein-Barr LMP1 NF-kappaB reporter inhibition. AID 504558. LMP1-induced NF-kappaB luciferase reporter cells, luminescence. hit rate 0.69% among 350,000. inhibition, % at 12.5 µM; in the data active means inhibition above about 41%; inconclusive means no clear call, values can overlap the other calls;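 further: 0% = neutral control wells and 100% = reference inhibitor control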
CF NFkB block = inhibitors of cystic fibrosis induced NF-kB | hit rate 0.86% among 360,000 | KKLEB NF-kB-GFP reporter, PAF-induced, GFP fluorescence overnight | inhibition, % at 5 µM;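 active means at least 50% inhibition at 5 µM, scaled per plate between neutral and stimulator controls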;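 further: PAF is a Pseudomonas aeruginosa culture filtrate used as stimulus; plate controls were PAF-stimulated DMSO wells for no effect and unstimulated DMSO wells for full effect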
Peg3 promoter = Peg3 promoter activity inhibition; HeLa PEG-Prom luciferase reporter, luminescence, overnight; inhibition, % at 20 µM; hit rate 1.7% among 360,000; AID 588405;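 active means inhibition of at least 50% at 20 µM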
Shn3 3UTR inh = inhibitors of Schnurri-3 3'UTR reporter in osteoblasts; Clone20 osteoblast Shn3 3'UTR firefly luciferase, 24 h; inhibition, % at 12.5 µM; hit rate 0.52% among 360,000; AID 588674;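 active means mean inhibition of at least 75% with every replicate also reaching 75%; inconclusive means mean inhibition at least 75% but some replicate below; inactive means mean inhibition below 75%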;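 further: 0% = median of neutral control wells and 100% = pilot-screen positive control compound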
KKLEB tox = reduces viability of KKLEB cystic fibrosis airway cells. KKLEB CF airway cells viability, ATPlite luminescence, overnight; stronger effect = lower value; cells stimulated with P. aeruginosa culture filtrate. activity change (cytotoxicity), % at 5 µM. hit rate 0.36% among 360,000. AID 602141;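 active means corrected activity change at or below -50% at 5 µM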
TRPM1 prom inh = reduces MITF-dependent TRPM1 promoter luciferase signal; inhibition, % at 12.5 µM; AID 488899; SK-MEL-5 TRPM1 promoter luciferase, 24 h; hit rate 0.83% among 330,000;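 active means mean inhibition across replicates of 60% or more, whatever share of single replicates reaches that level; inconclusive means some that reach 60%, reason not given; inactive means mean inhibition across replicates below 60%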
Starred values were filed as active, the others as inactive; ? = inconclusive; . = not tested or not shown.

SMILES | LMP1 NFkB inh | CF NFkB block | Peg3 promoter | Shn3 3UTR inh | KKLEB tox | TRPM1 prom inh
N/C(Cc1ccc(Cl)cc1)=N\OC(=O)c1ccccc1 | -4 | -12 | -1 | -15 | -1 | -10
CC12C=CC(=O)C=C1CCC1C3CCC(O)(C(=O)CO)C3(C)CC(O)C12F (centres undefined) | 5 | 70* | -7 | 3 | 36 | -13
CC(C)(C)OC(=O)[C@H](CCCCN)NC(=O)c1nc[nH]c1C(=O)N[C@@H](CCCCN)C(=O)OC(C)(C)C | -6 | -18 | 5 | 1 | 0 | 3
CCCNC(=O)C1(C)CCN(Cc2ccc(C(=O)OCC)cc2)C1 (centres undefined) | . | -49 | -9 | 4 | 5 | .
CC(C)(C)OC(=O)C[C@@H]1C/C=C\C[C@H](CC(=O)NCCO)C(=O)NC[C@@H](c2ccccc2)OC1=O | 2 | 8 | 4 | -14 | 5 | -5
Cc1onc(-c2ccccc2)c1C(=O)NC(=S)NNC(=O)c1ccc(O)cc1O | 43* | 39 | 27 | 77 | -30 | 47
CCOC(=O)c1c2c(n(-c3ccc(OC)cc3)c1C)C(=O)C(=O)c1ccccc1-2 | 87* | 82* | 102* | 97* | -91* | 94*
CCOc1ccc(-c2c(C(=O)N/N=C/c3cccc(Br)c3)nnn2-c2nonc2N)cc1 | -5 | 38 | 56* | 13 | -35 | 3
CCCCNC(=O)C1(C)CCN1C(=O)c1ccc2c(c1)C(C)(C)CCC2(C)C (centres undefined) | . | 7 | 9 | 2 | -10 | .
CC(C)n1c(O)c(/C=C2\C=NN=C2c2ccccc2)sc1=S | 4 | 58* | 11 | 12 | 8 | -8
O=C(O)c1cccc(-n2sc3ccccc3c2=O)c1 | -1 | -1 | -4 | -9 | 10 | 14
COc1ccc2sc3c(=O)[nH]c4ccccc4c3c2c1 | 88* | 63* | 25 | 9 | -26 | 46
CCOC(=O)C(CC)(CC)C(=O)/C=C/c1cccc(Br)c1 | -27 | 24 | 109* | 73 | 1 | 30
Cc1nnc(SCc2cnc(-c3ccc(C(C)C)cc3)s2)n1C | 43* | -8 | -98 | -19 | -65* | 12
O=C(Nc1ccc(-c2nc3ccc(NC(=O)c4cccs4)cc3[nH]2)cc1)c1cccs1 | -15 | 7 | 66* | 78 | -8 | 79*
CCCCNC1C(CC)C(CCC)C(C#N)(C#N)C1(C#N)C#N (centres undefined) | 24 | 81* | 27 | 16 | -31 | 37
COc1ccc(S(=O)(=O)N2CCN(C(=O)c3cc(-c4ccc(Br)cc4)n[nH]3)CC2)cc1OC | 18 | 17 | 35 | 91* | -1 | 22
O=C1C=C(Nc2ccccc2)c2ccccc2C1=O | 2 | 72* | 24 | 42 | -25 | 102*
COc1cc(-c2cc(NC=O)c3ncc(-c4cccc(C(F)(F)F)c4)n3c2)cc(OC)c1OC | . | -9 | 52* | 28 | -4 | .
COc1cc(NC(=O)Nc2nnc([C@H]3C[C@H](O)[C@@H](CO)O3)s2)cc(OC)c1 | . | 3 | 3 | 7 | -6 | .
COc1ccc(-c2noc(CNS(=O)(=O)c3ccc(NC(C)=O)cc3)n2)cc1 | 1 | -14 | -11 | 7 | -7 | 8
O=C1ON=C(c2ccccc2[N+](=O)[O-])/C1=C/c1cccc([N+](=O)[O-])c1O | 71* | -15 | -2 | 5 | 22 | 5
CCN(Cc1ccccc1)C(=O)c1nn(-c2ccc(OC)cc2)c(=O)c2c1c1ccccc1n2C | 12 | 11 | 68* | 24 | -6 | 2
Cc1cc(N2CCN(c3ccc([N+](=O)[O-])c4cccnc34)CC2)c2ccccc2n1 | 3 | -41 | 106* | 75 | -12 | 76*
O=C1C(=O)N(c2nccs2)C(c2ccccc2)/C1=C(\O)c1ccc2c(c1)OCCO2 (centres undefined) | 34 | 37 | 18 | 7 | -13 | 67*
SMILES | LMP1 NFkB inh | CF NFkB block | Peg3 promoter | Shn3 3UTR inh | KKLEB tox | TRPM1 prom inh
CC(Cc1cccs1)NC(=O)Nc1cccc(Cl)c1 (centres undefined) | -15 | 1 | -103 | 11 | -1 | -21
O=C1CC2(CCCC2)C(=O)N1CN1CCN(S(=O)(=O)c2cc(F)ccc2F)CC1 | -4 | 4 | -10 | 0 | -4 | .
O=C(NCc1ccc(OC(F)(F)F)cc1)C1CC(c2c(Cl)cccc2Cl)=NO1 (centres undefined) | 41* | -20 | 10 | 13 | -6 | .
CC(c1ccccc1)C(OC(=O)c1cccc([N+](=O)[O-])c1C(=O)O)c1ccccc1 (centres undefined) | 3 | -3 | 8 | -34 | -3 | 2
OC(c1cc(-c2cccc(Cl)c2)nc2ccccc12)C1CCCCN1 (centres undefined) | -37 | 41 | 104* | 90* | -24 | 98*
CN1C(=O)C2(NC(=O)c3ccccc3N2C)c2ccccc21 (centres undefined) | 2 | 4 | 8 | -5 | 0 | 4
COCCNC(=O)C1(C)CCCN(Cc2ccc(-c3ccccc3)o2)C1 (centres undefined) | . | 4 | 17 | 13 | 7 | .
O=[N+]([O-])c1cc(S(=O)(=O)N2CCCC2)ccc1O | -3 | -11 | 0 | 17 | 4 | 7
COC(=O)c1[nH]c2ccc(C)cc2c1NC(=O)C(C)N1CCN(C2CCCCC2)CC1 (centres undefined) | -1 | 16 | -28 | -7 | -1 | 0
CC(C)C[C@@H](CO)N(Cc1ccccc1)S(=O)(=O)N(Cc1ccccc1)[C@H](CO)CC(C)C | 3 | 40 | 83* | ? | -20 | -2
CC(=O)c1cccc(NC(=O)c2cccc3c(-c4cnn(C)c4)coc23)c1 | . | -30 | 58* | 11 | 4 | .
CC(C(=O)N=Nc1c(O)[nH]c2ccccc12)n1cnc2ccccc2c1=O (centres undefined) | 61* | 7 | -8 | -4 | 6 | 19
CS(=O)(=O)c1ccc(C(=O)OCC(=O)N2CCN(CCC3CCCCC3)CC2)cc1[N+](=O)[O-] | . | 101* | 97* | 96* | -85* | .
COCCNC(=O)NC12CC3CC(CC(C3)C1)C2 | 4 | -1 | 4 | 5 | -4 | 4
NC(=S)N/N=C/c1ccccc1 | 3 | 11 | -3 | 6 | -5 | 8
N#Cc1ccccc1NC(=O)COC(=O)/C=C/c1cn(-c2ccccc2)nc1-c1ccc(Cl)cc1 | -31 | 5 | 27 | -40 | -33 | 25
